According to the supplement of paper PMC9950053:
Where a name gives a salt, the structure may show the parent alone.

System: Danio rerio larvae (5 dpf)
Assay: combined upward orientation toward moving lines (periods 7-14) minus DMSO control (percentage points); higher = more orientation with moving lines than DMSO larvae
Conditions: 10 µM; exposure time: 3 h pre-incubation + 3 h imaging
Description: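 Wild-type 5 dpf zebrafish larvae (n=48 per drug, 96-well plates, 28.5 °C) were exposed to Tocris FDA-approved library compounds at 10 µM (0.1% DMSO) for 3 h before and 3 h during imaging. Images were taken every 6 s during visual and acoustic stimuli, and larvae were tracked with Z-LaP Tracker. Each measure is the treated-group mean minus the DMSO control mean (n=844), in percentage points. This mapping covers compounds with 5-character plate codes.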

Compound | combined upward orientation toward moving lines
COCCc1ccc(OCC(O)CNC(C)C)cc1 (configuration not stated) [Metoprolol tartrate] | -3.38
COc1cc([C@@H]2c3cc4c(cc3[C@@H](O[C@@H]3O[C@@H]5CO[C@@H](C)O[C@H]5[C@H](O)[C@H]3O)[C@H]3COC(=O)[C@H]23)OCO4)cc(OC)c1O [Etoposide] | -2.65
CNS(=O)(=O)Cc1ccc2[nH]cc(CCN(C)C)c2c1 [Sumatriptan succinate] | -8.09
COc1ccccc1OCC(O)CN1CCN(CC(=O)Nc2c(C)cccc2C)CC1 (configuration not stated) [Ranolazine dihydrochloride] | 4.03
CCc1nc(N)nc(N)c1-c1ccc(Cl)cc1 [Pyrimethamine] | 7.4
COc1ccccc1Oc1c(NS(=O)(=O)c2ccc(C(C)(C)C)cc2)nc(-c2ncccn2)nc1OCCO [Bosentan] | -0.697
CN(C)C(=N)NC(=N)N [Metformin hydrochloride] | 1.11
CN(C)CCc1c[nH]c2ccc(C[C@H]3COC(=O)N3)cc12 [Zolmitriptan] | -1.47
C[C@@H]1C[C@H]2[C@@H]3CCC4=CC(=O)C=C[C@]4(C)[C@@]3(F)[C@@H](O)C[C@]2(C)[C@@]1(O)C(=O)CO [Dexamethasone] | -5.03
OC(c1cc(C(F)(F)F)nc2c(C(F)(F)F)cccc12)C1CCCCN1 (configuration not stated) [Mefloquine hydrochloride] | 5.79
NC(=O)OCC(COC(N)=O)c1ccccc1 [Felbamate] | 4.58
CC(=O)Nc1ccc(O)cc1 [Acetaminophen] | -1.22
CC(C)COCC(CN(Cc1ccccc1)c1ccccc1)N1CCCC1 (configuration not stated) [Bepridil hydrochloride] | 3.56
Clc1ccc2nsnc2c1NC1=NCCN1 [Tizanidine hydrochloride] | -5.19
CC[C@H]1OC(=O)[C@H](C)[C@@H](O[C@H]2C[C@@](C)(OC)[C@@H](O)[C@H](C)O2)[C@H](C)[C@@H](O[C@@H]2O[C@H](C)C[C@H](N(C)C)[C@H]2O)[C@](C)(O)C[C@@H](C)CN(C)[C@H](C)[C@@H](O)[C@]1(C)O [Azithromycin] | -3.81
NS(=O)(=O)c1cc2c(cc1Cl)NC(C1CC3C=CC1C3)NS2(=O)=O (configuration not stated) [Cyclothiazide] | -2.57
CC(C)OC(=O)C(C)(C)Oc1ccc(C(=O)c2ccc(Cl)cc2)cc1 [Fenofibrate] | 6.13
CCCCCCCN(CC)CCCC(O)c1ccc(NS(C)(=O)=O)cc1 (configuration not stated) [Ibutilide hemifumarate] | -0.0944
CNCc1ccc(-c2[nH]c3cc(F)cc4c3c2CCNC4=O)cc1 [Rucaparib camsylate] | 2

Compound | combined upward orientation toward moving lines
CCCc1nn(C)c2c(=O)[nH]c(-c3cc(S(=O)(=O)N4CCN(C)CC4)ccc3OCC)nc12 [Sildenafil citrate] | 0.372
C#CCN[C@@H]1CCc2ccccc21 [Rasagiline mesylate] | -1.34
O=C(O)C[C@H](O)C[C@H](O)/C=C/c1c(C2CC2)nc2ccccc2c1-c1ccc(F)cc1 [Pitavastatin calcium] | 2.14
O=C1CCc2ccc(OCCCCN3CCN(c4cccc(Cl)c4Cl)CC3)cc2N1 [Aripiprazole] | -7.24
COc1cc2nccc(Oc3ccc(NC(=O)C4(C(=O)Nc5ccc(F)cc5)CC4)cc3)c2cc1OC | -10.5
N#C[C@@H]1C[C@@H]2C[C@@H]2N1C(=O)[C@@H](N)C12CC3CC(CC(O)(C3)C1)C2 [Saxagliptin hydrochloride] | -3.59
OCc1cc(C(O)CNCCCCCCOCCCCc2ccccc2)ccc1O (configuration not stated) [Salmeterol xinafoate] | -1.98
CC(=O)Oc1cc2c(s1)CCN(C(C(=O)C1CC1)c1ccccc1F)C2 (configuration not stated) [Prasugrel] | -5.5
Cc1cc2c(s1)Nc1ccccc1N=C2N1CCN(C)CC1 [Olanzapine] | 3.25
CNC(=O)c1cc(Oc2ccc(NC(=O)Nc3ccc(Cl)c(C(F)(F)F)c3)cc2)ccn1 [Sorafenib] | -23.2
C[C@H]1O[C@H](O[C@H]2[C@H](O)[C@@H](O)[C@@H](O[C@H]3[C@H](O)[C@@H](O)C(O)O[C@@H]3CO)O[C@@H]2CO)[C@H](O)[C@@H](O)[C@@H]1N[C@H]1C=C(CO)[C@@H](O)[C@H](O)[C@H]1O (some centres not stated) [Acarbose] | 4.65
OCCN1C[C@H](O)[C@@H](O)[C@H](O)[C@H]1CO [Miglitol] | -1.58
COc1cc(N)c(Cl)cc1C(=O)NC1CCN(CCCOc2ccc(F)cc2)CC1OC (configuration not stated) [Cisapride] | -4.69
CCCC1O[C@@H]2C[C@H]3[C@@H]4CCC5=CC(=O)C=C[C@]5(C)[C@H]4[C@@H](O)C[C@]3(C)[C@]2(C(=O)CO)O1 (some centres not stated) [Budesonide] | 0.263
O=c1n(CCCN2CCN(c3cccc(Cl)c3)CC2)nc2ccccn12 [Trazodone hydrochloride] | -3.19
N#Cc1ccc2[nH]cc(CCCCN3CCN(c4ccc5oc(C(N)=O)cc5c4)CC3)c2c1 [Vilazodone hydrochloride] | -4.15
CN[C@H]1CC[C@@H](c2ccc(Cl)c(Cl)c2)c2ccccc21 [Sertraline hydrochloride] | -5.13
CC(C)(C(=O)O)c1ccc(C(O)CCCN2CCC(C(O)(c3ccccc3)c3ccccc3)CC2)cc1 (configuration not stated) [Fexofenadine hydrochloride] | 1.12
